# Only a selection was taken, and hits are over-represented in it overall.
# Methyltransferases = Primary Screen for Target Class Profiling of Small Molecule Inhibitors of Methyltransferases; purified enzyme, MTase-Glo SAH luminescence; active compounds read low; 25,000 tested, 3.9% active; calls only at 40 µM; call rule not given here
#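 Each enzyme was reacted with SAM and its substrate, with compounds tested once at 40 uM; SAH formed was read by MTase-Glo luminescence.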
# Active calls of the source: *; i = inactive; + = active, no number. % is scaled to controls: 0 for no effect and ±100 for the full control effect.
SMILES,Methyltransferases
Cc1ccc(CNC(=O)CCn2ccc3cc(S(=O)(=O)N4CCCCC4)ccc32)cc1,i
CC(C)CC[C@@H](O)[C@](C)(O)[C@H]1CC[C@@]2(O)C3=CC(=O)[C@@H]4C[C@@H](O)[C@@H](O)C[C@]4(C)[C@H]3CC[C@]12C,i
CC(=O)N[C@H]1[C@H](O[C@H]2CC[C@@]3(C)C(CC[C@]4(C)C3CC=C3C5CC(C)(C)CC[C@]5(C(=O)O)[C@H](O)C[C@]34C)C2(C)C)O[C@H](CO[C@@H]2OC[C@H](O)[C@H](O)[C@H]2O[C@@H]2OC[C@@H](O)[C@H](O)[C@H]2O)[C@@H](O)[C@@H]1O (some centres not stated),i
CC(NC(=O)CCc1nnc2n(Cc3ccccc3)c(=O)c3ccccc3n12)c1ccccc1 (configuration not stated),i
Cn1c(=O)c2ccc(C(=O)NC3CCCC3)cc2n2c(=O)n(CC(=O)c3ccc(Cl)cc3)nc12,i
CN1C(=O)c2cc(C(=O)NCc3cccs3)nn2CC1(C)C(=O)NC1CCCCC1 (configuration not stated),i
CCN(CCCNC(=O)CCc1nnc2n(Cc3ccccc3)c(=O)c3ccccc3n12)c1ccccc1,i
COc1c2c(c(C)c3c1C(=O)OC3)O[C@@]1(C)CCC3(C(C)(C)O)OC(=O)CC[C@]3(C)[C@H]1C2 (some centres not stated),i
OC1COC(OCC2OC(OCCc3ccccc3)C(O)C(O)C2O)C(O)C1O (configuration not stated),+
O=C1c2cc3occc3n2CC(C(=O)NC2CCCCCCC2)(c2ccccc2)N1Cc1ccc(Cl)cc1 (configuration not stated),i
COCC(=O)NC1CCC12CCN(Cc1ccc(C)o1)CC2 (configuration not stated),i
O=C1NC(=O)C(c2c[nH]c3ccccc23)=C1c1c[nH]c2ccccc12,+
CC(=O)O[C@H]1[C@@H](O)[C@H](O[C@H]2[C@@H]3C=CO[C@@H](O[C@H]4O[C@@H](CO)[C@H](O)[C@@H](O)[C@@H]4O)[C@@H]3[C@@]3(CO)O[C@@H]23)O[C@@H](C)[C@@H]1OC(=O)/C=C/c1ccccc1,i
COc1ccc(CN2C(=O)c3cc4ccccc4n3CC2(C)C(=O)NCCC(C)C)cc1 (configuration not stated),i
O=C1NC(=O)C(c2cnc3ccccn23)=C1c1cn2c3c(cc(F)cc13)CN(C(=O)N1CCCCC1)CC2,+
O=c1cc(-c2ccc(O)c(O)c2)oc2cc(O)cc(O)c12,i
COc1cccc(CN2C(=O)c3cc(-c4ccccc4)nn3CC2(C)C(=O)NCc2ccccc2)c1OC (configuration not stated),i
COc1ccc(CNC(=O)Cn2ccc3cc(S(=O)(=O)N4CCCCC4)ccc32)cc1,i
CC(C)Cc1ccc(S(=O)(=O)NCCn2c(CCc3ccccc3)nc3ccccc32)cc1,i
CC1(C(=O)NCc2ccc(Cl)cc2)Cn2c(ccc2-c2ccco2)C(=O)N1CCc1ccco1 (configuration not stated),i
CC(O)C(C)n1ncn(-c2ccc(N3CCN(c4ccc(OCC5COC(Cn6cncn6)(c6ccc(Cl)cc6Cl)O5)cc4)CC3)cc2)c1=O (configuration not stated),i
C[S+](=O)([O-])N1CC2(Cc3ccccc31)CN(C(=O)NC1CCCC1)C2,i
CC(=O)N1CCC(C(=O)NCc2nn(Cc3ccccc3)c3ccccc23)CC1,i
CC(O)(CC(=O)O)CC(=O)O[C@@H]1[C@@H](O)[C@H](OCCc2ccccc2)O[C@H](CO)[C@H]1O (some centres not stated),i
CC1=CC(=O)CC(C)(C)[C@@]1(O)CC[C@@H](C)O[C@@H]1O[C@H](CO)[C@@H](O)[C@H](O)[C@H]1O,i
SMILES,Methyltransferases
Nc1c2c(nc3ccccc13)CCCC2,+
CN1CCN(Cc2ccc(NC(=O)Nc3ccc(Oc4cc(NC(=O)C5CC5)ncn4)cc3)cc2C(F)(F)F)CC1,+
O=C(CCc1nnc2n(Cc3ccccc3)c(=O)c3ccccc3n12)Nc1ccc(F)cc1,i
C/C=C1\[C@H](O[C@@H]2O[C@H](CO)[C@@H](O)[C@H](O)[C@H]2O)OC=C(C(=O)OC)[C@H]1CC(=O)O,i
Fc1cccc(Nc2ncc(-c3cncnc3)c3c2OCC3)c1,i
CC(C)OCCCn1c(=O)c2ccccc2n2c(SCc3cccc(F)c3)nnc12,i
C[C@@H](Oc1cc(-n2cnc3ccc(OC4CCN(C)CC4)cc32)sc1C(N)=O)c1ccccc1Cl,+
Cc1ccc(CNC(=O)C2(C)Cc3ccccc3C(=O)N2Cc2ccc(C(F)(F)F)cc2)cc1 (configuration not stated),i
C[C@@H]1O[C@@H](O[C@H]2[C@H](OC(=O)[C@]34CCC(C)(C)C[C@H]3C3=CCC5[C@@]6(C)C[C@H](O)[C@H](O[C@@H]7O[C@H](CO)[C@@H](O)[C@H](O)[C@H]7O)[C@@](C)(CO)C6[C@H](O)C[C@@]5(C)[C@]3(C)CC4)OC[C@H](O)[C@@H]2O)[C@H](O)[C@H](O)[C@H]1O[C@@H]1OC[C@@H](O)[C@H](O[C@@H]2OC[C@](O)(CO)[C@H]2O)[C@H]1O (some centres not stated),i
Cc1ccn(-c2cc(Cl)ccc2[C@@H](Oc2cc(-c3ccc(C[C@H](N)C(=O)O)cc3)nc(N)n2)C(F)(F)F)n1,+
CC(C)n1c(=O)c2ccc(C(=O)NC3CCCC3)cc2n2c(=O)n(Cc3ccc(F)cc3Cl)nc12,i
Cc1c(Cl)cccc1NC(=O)Cn1c(=O)oc2cc(S(=O)(=O)N3CCCC3)ccc21,i
